Screening data from PubChem BioAssay.
TDP1 cell noCPT: qHTS for Inhibitors of human tyrosyl-DNA phosphodiesterase 1 (TDP1): qHTS in cells in absence of CPT. Potency, µM (titrated, usually from 46.2 µM), actives largely listed as inhibitors. DT40 Tdp1-/- hTDP1 cells, no CPT, ATP luminescence, 48 h. 420,000 compounds, 15% hits; note: nearly all actives have a fitted effect of over 55% in size
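Cells were dispensed at 400 per well, compounds added by pin tool, plates incubated ≥48 hr at 37 °C, then CellTiter-Glo added for 30 min at room temperature before luminescence reading. Line: DT40 Tdp1-/- complemented with hTDP1; camptothecin omitted.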
IL1B secr inh: inhibitors of inflammasome signaling (IL-1 beta secretion) | THP-1 LPS/ATP IL-1B secretion, AlphaLISA, 16 h; stronger effect = lower value | activity change, % at 57.5 µM | 360,000 compounds, 4.7% hits | AID 743279; in the data active = activity change below about -50%; inconclusive = mostly about -30% to -49%
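Secreted IL-1B measured by AlphaLISA bead assay after 16 h compound exposure of THP-1 cells; compounds (final up to 57.5 uM) added 1 h before LPS (250 ng/mL) and ATP (1.25 mM) stimulation; lower signal means less secretion.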
ELG1 repair inh: blocks ELG1-dependent DNA repair in HEK293T cells; HEK293T ELG1-luciferase reporter, luminescence, 16 h; DNA damage induced by 5-fluorouridine; Potency, µM (titrated, usually from 46.1 µM), hits mostly inhibitors; 330,000 compounds, 2.3% hits; AID 504467; note: nearly all actives have a fitted effect of over 55% in size
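Step one: seed 2,000 cells per well. Step two: pin-transfer compound or DMSO alongside 5-fluorouridine. Step three: incubate 16 hr, 37 °C, 5% CO2. Step four: add ONE-Glo, wait 30 min, read luminescence.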
HT1080-NT tox: kills 2HG-producing HT-1080-NT fibrosarcoma cells | HT-1080-NT fibrosarcoma viability, CellTiter-Glo ATP luminescence, 48 h | Potency, µM (titrated, usually from 46.1 µM), actives largely listed as cytotoxic | 360,000 compounds, 1.6% hits | AID 686970;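 note: NT is the 2HG producing partner of a matched IDH1 knockdown line; nearly all actives have a fitted effect of over 55% in size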
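Viability of the 2HG-overproducing fibrosarcoma line after 48 hours of compound exposure at 37 degrees C was determined by luminescence with CellTiter-Glo, and concentration-effect curves were then fitted and categorized.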
DT40 TDP1 CPT: growth inhibition of DT40 Tdp1-/-;hTDP1 cells with camptothecin (screen for TDP1 inhibitors). chicken DT40 Tdp1-/-;hTDP1 cells + 20 nM CPT, ATP luminescence, 48 h. Potency, µM (top dose mostly 46.2 µM), actives largely listed as inhibitors. 420,000 compounds, 12% hits. AID 686979; note: nearly all actives have a fitted effect of over 55% in size
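Cell growth measured by CellTiter-Glo luminescence after a minimum 48 h, 37 C compound exposure with 20 nM CPT in Tdp1-knockout DT40 cells stably expressing hTDP1, seeded 400/well; qHTS titration format.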
HT1080 IDH1KD tx: kills HT-1080 cells with IDH1 knockdown; 360,000 compounds, 2% hits; AID 686971; Potency, µM (doses to about 46.1 µM), actives largely listed as cytotoxic; HT-1080 IDH1 knockdown viability, ATP luminescence, 48 h
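HT-1080-IDH1KD cells (IDH1 knocked down), 750/well in RPMI with 5% FBS, treated with compound 48 h at 37 degrees C. Viability by CellTiter-Glo luminescence, normalised to DMSO and no-cell wells; concentration-response curves classed.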
A number is an active result. Compounds with a hit are over-represented: about 19% of the library has one in this group of screens. Unless noted, calls come from the whole dose curve; as a rule, active = well fitted curve in the direction sought with a large enough effect; inconclusive = small, poorly fitted or top-dose-only effect, or another doubt; inactive = no such curve, though single readings can be large; an effect the other way counts as inactive or inconclusive.

CNc1nc(NCCOc2ccccc2)c2sccc2n1 was read as TDP1 cell noCPT 20.6µM, IL1B secr inh inactive, HT1080-NT tox inactive, DT40 TDP1 CPT 18.4µM and HT1080 IDH1KD tx inconclusive.
O=S(=O)(Nc1ccc(Cl)cn1)c1ccc(F)cc1 was read as TDP1 cell noCPT inactive, IL1B secr inh inactive, ELG1 repair inh inactive, HT1080-NT tox inactive, DT40 TDP1 CPT inactive and HT1080 IDH1KD tx inactive.
Screening Cc1ccc2c(c1)N(CCC(=O)NCc1ccccc1Cl)C(=O)CO2 returned TDP1 cell noCPT inactive and DT40 TDP1 CPT inactive.
Screening O=C1C=CC(n2cc(F)c(=O)[nH]c2=O)O1 (stereo not given) returned TDP1 cell noCPT inconclusive, IL1B secr inh inconclusive, HT1080-NT tox inconclusive, DT40 TDP1 CPT 18µM and HT1080 IDH1KD tx inconclusive.
Screening S=C(N/N=C/c1ccccc1Cl)Nc1cccc(Cl)c1Cl returned TDP1 cell noCPT 10µM, IL1B secr inh inactive, ELG1 repair inh inactive, HT1080-NT tox inconclusive, DT40 TDP1 CPT inconclusive and HT1080 IDH1KD tx inconclusive.
Screening Cc1csc2c(N3CCN(C(=O)NC(C)(C)C)CC3)ncnc12 returned TDP1 cell noCPT 18µM, IL1B secr inh inactive, ELG1 repair inh inconclusive, HT1080-NT tox inactive, DT40 TDP1 CPT 15µM and HT1080 IDH1KD tx inactive.
For CN(C)S(=O)(=O)N1CCC(n2nccc2NC(=O)CCCc2ccccc2)CC1 the results were TDP1 cell noCPT inactive, IL1B secr inh inactive, ELG1 repair inh inactive, HT1080-NT tox inactive, DT40 TDP1 CPT inactive and HT1080 IDH1KD tx inactive.
`Cc1nc(CCNC(=O)Cc2ccccc2)cs1` gave TDP1 cell noCPT inactive, IL1B secr inh inactive, ELG1 repair inh inactive, HT1080-NT tox inactive, DT40 TDP1 CPT inactive and HT1080 IDH1KD tx inactive.
For CCC1CCCCN1C(=O)c1c[nH]c2ccc(S(=O)(=O)Nc3cccc(OC)c3)cc2c1=O (stereo not given) the results were TDP1 cell noCPT inactive and DT40 TDP1 CPT inactive.
For Clc1ccc(-n2ncc3c(NCC4CCCO4)ncnc32)cc1 (stereo not given) the results were TDP1 cell noCPT 16µM, IL1B secr inh inactive, ELG1 repair inh inconclusive, HT1080-NT tox inconclusive, DT40 TDP1 CPT 16µM and HT1080 IDH1KD tx inconclusive.
O=c1c(NCCc2ccc(Cl)cc2)c(-c2ccccc2)c1=O was read as TDP1 cell noCPT inactive, IL1B secr inh inactive, ELG1 repair inh inactive, HT1080-NT tox inactive, DT40 TDP1 CPT inactive and HT1080 IDH1KD tx inactive.
For COc1ccccc1NC(=O)CSc1nnc(CC(=O)Nc2ccccc2)n1C the results were TDP1 cell noCPT inactive, IL1B secr inh -50, ELG1 repair inh inactive, HT1080-NT tox inactive, DT40 TDP1 CPT inactive and HT1080 IDH1KD tx inactive.
`Cc1cccc(Oc2cc([N+](=O)[O-])cc3c2C(=O)Nc2ccccc2O3)c1` gave TDP1 cell noCPT 13µM, IL1B secr inh inactive, ELG1 repair inh inactive, HT1080-NT tox inactive, DT40 TDP1 CPT inconclusive and HT1080 IDH1KD tx inactive.
